Test systems include NCI-H23 lung; NCI-H226 lung; HOP-62 NSCLC; NCI-H460 lung; HOP-92 NSCLC; NCI-H522 lung; A549/ATCC NSCLC; 786-0 renal; DU-145 prostate; K-562 leukemia; MALME-3M melanoma; MDA-MB-231 breast; RXF 393 renal; SF-268 CNS; SF-295 CNS; SF-539 CNS; UACC-257 melanoma.
What all share (assay): NCI-60 one-dose screen, 48 h (100 = growth as untreated, 0 = no growth, -100 = all killed)
Another experiment has as its system NCI-H322M lung. The note with it: 10 µM unless noted.
A further experiment has as its system COLO 205 colon. The note with it: 10 µM unless noted.
Another experiment relates to M14 melanoma. As to conditions: 10 µM unless noted.

The panel holds about 83,000 compounds, 20% with a hit somewhere; the sample as a whole holds those more often.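 48-hour exposure, single concentration, 96-well plates; percent growth endpoint where 0 means no net growth. Active: below 10.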 A number with no mark means an inactive call. The source made the active and inactive calls.

On to `C[C@@H]1CC[C@@H]2[C@@H]1[C@H](OC(=O)/C=C/c1ccccc1)[C@]1(c3ccccc3)C[C@@H](NC(=O)CO)[C@@]2(C)O1`, for which the growth in the experiment on NCI-H23 lung (10 µM unless noted) is 97.7%; in the experiment with NCI-H226 lung (10 µM unless noted) it was 88.8%; with NCI-H322M lung it was 98.2%; in the experiment on HOP-62 NSCLC (10 µM unless noted), 96.8%; with NCI-H460 lung (10 µM unless noted) it was 105%; with HOP-92 NSCLC (10 µM unless noted) it was 65.5%. For the same compound, the growth in the experiment on NCI-H522 lung (10 µM unless noted) is 82.3%; in the experiment on A549/ATCC NSCLC (10 µM unless noted), 95%; in the experiment with 786-0 renal (10 µM unless noted), 101%; in the experiment with COLO 205 colon, 99.7%; in the experiment with DU-145 prostate (10 µM unless noted), 107%; in the experiment on K-562 leukemia (10 µM unless noted), 84.4%. Besides, the growth is 98.6% with MALME-3M melanoma (10 µM unless noted); 96.9% with MDA-MB-231 breast (10 µM unless noted); 83.2% with RXF 393 renal (10 µM unless noted); 93.6% with SF-268 CNS (10 µM unless noted); 93.8% with SF-295 CNS (10 µM unless noted); 97.9% in the experiment with SF-539 CNS (10 µM unless noted). In addition, the growth with UACC-257 melanoma (10 µM unless noted) is 93%.

As to `C=C1C(=O)O[C@@H]2[C@H]3[C@H](COC(C)=O)[C@@H](OC(C)=O)C[C@H]3C(=C)[C@@H](O)C[C@@H]12`, the growth with NCI-H23 lung (10 µM unless noted) was 96.2%; in the experiment with NCI-H226 lung (10 µM unless noted) it was 98.8%; with NCI-H322M lung it was 102%; with HOP-62 NSCLC (10 µM unless noted), 91.7%; in the experiment on NCI-H460 lung (10 µM unless noted), 103%; in the experiment on HOP-92 NSCLC (10 µM unless noted), 99.8%. In addition, the growth is 73% in the experiment on NCI-H522 lung (10 µM unless noted); 90.6% with A549/ATCC NSCLC (10 µM unless noted); 85.8% in the experiment on 786-0 renal (10 µM unless noted); 100% in the experiment with COLO 205 colon; 76.5% in the experiment on DU-145 prostate (10 µM unless noted); 86.8% in the experiment on K-562 leukemia (10 µM unless noted). In addition, the growth was 88.9% in the experiment with MALME-3M melanoma (10 µM unless noted); 99% in the experiment with MDA-MB-231 breast (10 µM unless noted); 99.5% in the experiment on RXF 393 renal (10 µM unless noted); 96.5% with SF-268 CNS (10 µM unless noted); 103% in the experiment with SF-295 CNS (10 µM unless noted); 103% in the experiment on SF-539 CNS (10 µM unless noted). The figures for the growth in the experiment with UACC-257 melanoma (10 µM unless noted) and with M14 melanoma were 83.3% and 87.6%, respectively.

On to `COc1ccc(-c2nnc3n(C)c(=O)c4ccccc4n23)cc1O`, for which the growth was 41.4% in the experiment on NCI-H23 lung (10 µM unless noted); 76.8% with NCI-H226 lung (10 µM unless noted); 44.6% in the experiment on NCI-H322M lung; 20.3% in the experiment on HOP-62 NSCLC (10 µM unless noted); 12% in the experiment on NCI-H460 lung (10 µM unless noted); 67.3% with HOP-92 NSCLC (10 µM unless noted). Besides, the growth was 15.6% with NCI-H522 lung (10 µM unless noted); 16.5% in the experiment with A549/ATCC NSCLC (10 µM unless noted); 30.8% in the experiment with 786-0 renal (10 µM unless noted); 16.6% in the experiment on COLO 205 colon; 27.1% in the experiment with DU-145 prostate (10 µM unless noted); 9.1% (active) with K-562 leukemia (10 µM unless noted). Further, the growth in the experiment with MALME-3M melanoma (10 µM unless noted) is 70.8%; in the experiment with MDA-MB-231 breast (10 µM unless noted), 36.4%; in the experiment on RXF 393 renal (10 µM unless noted), -11.7% (active); in the experiment with SF-268 CNS (10 µM unless noted), 54.1%; with SF-295 CNS (10 µM unless noted), 11.6%; in the experiment on SF-539 CNS (10 µM unless noted) it was -3.83% (active). In addition, in the experiment with UACC-257 melanoma (10 µM unless noted), the growth is 49.8%.

Consider `COc1ccc2c(c1)CCNC21C(=O)Nc2c(Br)cc(Br)cc21` (stereo not given), for which the growth in the experiment with NCI-H23 lung (10 µM unless noted) is 98.4%; in the experiment with NCI-H226 lung (10 µM unless noted), 101%; with NCI-H322M lung, 90.3%; in the experiment on HOP-62 NSCLC (10 µM unless noted), 86.1%; in the experiment with NCI-H460 lung (10 µM unless noted), 101%; in the experiment with HOP-92 NSCLC (10 µM unless noted), 93.2%. The growth in the experiment on NCI-H522 lung (10 µM unless noted) is 91.6%; in the experiment with A549/ATCC NSCLC (10 µM unless noted), 99.2%; in the experiment on 786-0 renal (10 µM unless noted), 94.8%; in the experiment on COLO 205 colon, 112%; in the experiment with DU-145 prostate (10 µM unless noted) it was 110%; in the experiment on K-562 leukemia (10 µM unless noted), 98.8%. The growth in the experiment on MALME-3M melanoma (10 µM unless noted) is 88.3%; in the experiment with MDA-MB-231 breast (10 µM unless noted), 74.7%; in the experiment on RXF 393 renal (10 µM unless noted), 133%; with SF-268 CNS (10 µM unless noted), 100%; with SF-295 CNS (10 µM unless noted) it was 103%; with SF-539 CNS (10 µM unless noted), 94%. Besides, in the experiment on UACC-257 melanoma (10 µM unless noted), the growth is 100%.

Turning to `O=c1cc(N/N=C/c2ccc(F)cc2)c2cc(Cl)ccc2[nH]1`, the growth with NCI-H23 lung (10 µM unless noted) is 85.3%; in the experiment with NCI-H226 lung (10 µM unless noted) it was 76.1%; in the experiment on NCI-H322M lung it was 95.2%; with HOP-62 NSCLC (10 µM unless noted) it was 95%; in the experiment on NCI-H460 lung (10 µM unless noted) it was 102%; in the experiment with HOP-92 NSCLC (10 µM unless noted) it was -48.3% (active). Moreover, the growth is 72.8% in the experiment with NCI-H522 lung (10 µM unless noted); 89.3% in the experiment on A549/ATCC NSCLC (10 µM unless noted); 89.5% in the experiment on 786-0 renal (10 µM unless noted); 96.2% in the experiment on COLO 205 colon; 102% with DU-145 prostate (10 µM unless noted); 2.38% (active) in the experiment on K-562 leukemia (10 µM unless noted). Besides, the growth was 98.4% in the experiment on MALME-3M melanoma (10 µM unless noted); 94.4% with MDA-MB-231 breast (10 µM unless noted); 113% in the experiment with RXF 393 renal (10 µM unless noted); 106% with SF-268 CNS (10 µM unless noted); 100% in the experiment on SF-295 CNS (10 µM unless noted); 104% in the experiment with SF-539 CNS (10 µM unless noted). Besides, the growth in the experiment with UACC-257 melanoma (10 µM unless noted) is 85.8%.

Take `CC(=O)/C=C/c1ccc(OCc2ccc(Cl)cc2)cc1`: the growth is 90.9% in the experiment on NCI-H23 lung (10 µM); 37.1% with NCI-H23 lung (100 µM); 100% in the experiment on NCI-H226 lung (10 µM); 49.6% with NCI-H226 lung (100 µM); 52.5% [100 µM] in the experiment with NCI-H322M lung; 110% in the experiment with HOP-62 NSCLC (10 µM). The growth is 44.9% in the experiment with HOP-62 NSCLC (100 µM); 101% with NCI-H460 lung (10 µM); 26.1% in the experiment on NCI-H460 lung (100 µM); 91.8% in the experiment on HOP-92 NSCLC (10 µM); 11% in the experiment with HOP-92 NSCLC (100 µM); 90.4% in the experiment on NCI-H522 lung (10 µM). Besides, the growth with NCI-H522 lung (100 µM) is -3.06% (active); in the experiment on A549/ATCC NSCLC (10 µM) it was 75.9%; in the experiment on A549/ATCC NSCLC (100 µM) it was 34.1%; with 786-0 renal (10 µM), 88.1%; in the experiment with 786-0 renal (100 µM), 51.2%; with DU-145 prostate (10 µM), 96.6%. Also, the growth in the experiment on DU-145 prostate (100 µM) was 52.9%; in the experiment with K-562 leukemia (10 µM), 79.1%; in the experiment with K-562 leukemia (100 µM), 26.1%; with MALME-3M melanoma (10 µM), 110%; with MALME-3M melanoma (100 µM), -1.84% (active); in the experiment on MDA-MB-231 breast (10 µM) it was 117%. For the same compound, the growth was 9.42% (active) in the experiment on MDA-MB-231 breast (100 µM); 105% in the experiment on RXF 393 renal (10 µM); 55.5% in the experiment with RXF 393 renal (100 µM); 101% with SF-268 CNS (10 µM); 52.3% in the experiment with SF-268 CNS (100 µM); 99.1% in the experiment on SF-295 CNS (10 µM). For the same compound, the growth with SF-295 CNS (100 µM) was 39.9%; with SF-539 CNS (10 µM), 109%; in the experiment on SF-539 CNS (100 µM), 44.4%; with UACC-257 melanoma (10 µM) it was 86.6%; with UACC-257 melanoma (100 µM), -1.1% (active).

As for `CC(=O)c1c(C)nc2ccccc2c1/C=C/c1cccc(C)c1`, the growth was 61.6% with NCI-H23 lung (10 µM unless noted); 75.2% in the experiment on NCI-H226 lung (10 µM unless noted); 96.9% with NCI-H322M lung; 60.9% with HOP-62 NSCLC (10 µM unless noted); 33.8% in the experiment with NCI-H460 lung (10 µM unless noted); 60.2% in the experiment with HOP-92 NSCLC (10 µM unless noted). In addition, the growth was 41.5% with NCI-H522 lung (10 µM unless noted); 43.6% in the experiment with A549/ATCC NSCLC (10 µM unless noted); 79.7% in the experiment on 786-0 renal (10 µM unless noted); 58.5% with COLO 205 colon; 88.2% with DU-145 prostate (10 µM unless noted); 16.1% in the experiment with K-562 leukemia (10 µM unless noted). Besides, the growth in the experiment with MALME-3M melanoma (10 µM unless noted) was 82.9%; in the experiment on MDA-MB-231 breast (10 µM unless noted), 63.5%; in the experiment with RXF 393 renal (10 µM unless noted), 73.1%; in the experiment with SF-268 CNS (10 µM unless noted), 81.9%; with SF-295 CNS (10 µM unless noted), 58%; with SF-539 CNS (10 µM unless noted), 61.7%. Moreover, in the experiment on UACC-257 melanoma (10 µM unless noted), the growth was 73.5%.

Source of the values: PubChem BioAssay (NCI).
